About 79,000 compounds went through this panel and 15% of them were active in at least one assay; those are over-represented in the sample as a whole. The source made the active and inactive calls. No stated cut-off is given here; in the data, active means growth inhibition above about 70%; inactive means the rest.
Tests used:
[1] = NCI Yeast Anticancer Drug Screen. Data for the rad50 strain (AID 155);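 further: 0% = growth of vehicle-only cultures of the same strain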; settings: S. cerevisiae rad50 strain growth inhibition; at 50.0 µM; active compounds read high
Summary of the method: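 Yeast carrying a defined DNA repair defect were exposed to test compounds, and growth was compared with vehicle-treated controls to give percent inhibition.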

[2] = NCI Yeast Anticancer Drug Screen. Data for the mec2-1 strain (AID 157); settings: S. cerevisiae mec2-1 strain, at 50.0 µM, active compounds read high
Summary of the method: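 Compounds were applied to mec2-1 yeast cells. Their growth was then compared with that of vehicle-treated cultures to give growth inhibition.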

[3] = NCI Yeast Anticancer Drug Screen. Data for the sgs1 mgt1 strain (AID 161);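 further: 0% = growth of cultures given vehicle only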; settings: S. cerevisiae sgs1 mgt1 strain, at 50.0 µM, active compounds read high
Summary of the method: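 Compounds are added to genetically altered yeast, and growth is compared with cultures given vehicle alone to give percent inhibition.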

[4] = NCI Yeast Anticancer Drug Screen. Data for the cln2 rad14 strain (AID 165);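 further: 0% = growth equal to vehicle treated cultures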; settings: S. cerevisiae cln2 rad14 strain, at 50.0 µM, active compounds read high
Summary of the method: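 Strain: cln2 rad14 yeast, altered in cell cycle control and DNA damage repair. Read-out: growth inhibition vs vehicle.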

[5] = NCI Yeast Anticancer Drug Screen. Data for the bub3 strain (AID 167); settings: S. cerevisiae bub3 mutant strain, at 50.0 µM, active compounds read high
Summary of the method: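 Compounds were applied to a genetically altered yeast strain carrying a cell-cycle control defect. Growth inhibition was scored against vehicle-treated controls.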

[6] = NCI Yeast Anticancer Drug Screen. Data for the mlh1 rad18 strain (AID 175); settings: S. cerevisiae mlh1 rad18 strain growth inhibition; at 50.0 µM; active compounds read high
Summary of the method: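 A repair-deficient yeast strain is exposed to test compound, and growth is scored relative to vehicle-treated controls.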

Measured: growth inhibition

C(=C\C1CC2CCCN2O1)/c1ccccc1 (stereo unspecified)
inactive: [1] 39.9% | [2] -20.5% | [3] 15.2% | [4] -23.4% | [5] 2.45% | [6] 11.2%

CC(C)NC(=O)N1C2C3CCC(C)(OC3(C)C)C21 (stereo unspecified)
inactive: [1] -16.5% | [2] -21.4% | [3] 3.7% | [4] -9.35% | [5] -14.9% | [6] -12.2%

CC(C)N=Cc1ccccc1O.CC(C)N=Cc1ccccc1O.[Ni]
inactive: [1] 51.3% | [2] 1.1% | [3] 48.6% | [4] -4.45% | [5] 7.05% | [6] 22.2%

CC12CCC3C(CCC4=CC(O)CCC43C=O)C1(O)CCC2c1ccc(=O)oc1 (stereo unspecified)
inactive: [1] 7.15% | [2] -35% | [3] 18.1% | [4] 15.2% | [5] -11.2% | [6] 5.05%

CC(C)(C)Nc1ccccc1.[C-]#[O+].[C-]#[O+].[C-]#[O+].[Cr]
inactive: [1] -7.75% | [2] -2.3% | [3] -0.55% | [4] 10.3% | [5] 28.4% | [6] 6.3%

CCOP(=O)(OCC)SC=C(Cl)Cl
inactive: [1] -12.9% | [2] 5.5% | [3] 2.1% | [4] -10.6% | [5] 5% | [6] 6.15%

CCC1CC[Si](C)(C)CC12C(=O)NC(=O)NC2=O (stereo unspecified)
inactive: [1] 0.85% | [2] -2.25% | [3] 11.5% | [4] 1.65% | [5] 12.9% | [6] -0.55%

C[As](C)(=S)[As](C)(C)=S
active: [1] 77.3%
inactive: [2] 50.1% | [3] 65.2% | [4] 27.6% | [5] 66.7% | [6] 69.9%

CCC1CC[N-]CC1.CCC1CC[N-]CC1.CCC1CC[N-]CC1.CCC1CC[N-]CC1.N#C[S-].N#C[S-].[Co]
inactive: [1] 23.1% | [2] 16.9% | [3] 34% | [4] 15.3% | [5] 26.8% | [6] 24.8%

F[C](F)(F)[Hg][c]1ccccc1
active: [1] 99.3% | [2] 99.7% | [3] 99.5% | [4] 98.8% | [5] 99.5% | [6] 99.3%

N/C(=N/N=C/c1ccc(O)cc1)N[N+](=O)[O-]
inactive: [1] -2.4% | [2] -29.6% | [3] -14.3% | [4] -31.5% | [5] -6.75% | [6] 9%

N#Cc1ccc(/C=C/C(=O)O)cc1
inactive: [1] 17.2% | [2] -10.4% | [3] -9.15% | [4] -60.2% | [5] -9.9% | [6] -4.3%

Cc1cc(C)c(CCN(C)C)c(C)c1C
inactive: [1] 8.7% | [2] 0.65% | [3] 4.95% | [4] 1.75% | [5] 1% | [6] 23.4%

Nc1ccccc1Nc1ccccc1C(=O)[O-].Nc1ccccc1Nc1ccccc1C(=O)[O-].[Cu+2]
inactive: [1] -3.5% | [2] 7.8% | [3] -19.5% | [4] -3.3% | [5] -11.8% | [6] 7.75%

C[N+](C)(Cc1ccc([N+](=O)[O-])cc1)c1ccc(N(CCCl)CCCl)cc1
inactive: [1] -4% | [2] -24.3% | [3] -33% | [4] -15.4% | [5] -21.8% | [6] 10.8%

O=C(O)c1ccc(=O)[nH]c1
inactive: [1] 25.6% | [2] 7.85% | [3] 10.2% | [4] -22.1% | [5] 13.9% | [6] 19.6%

[CH3][Sn]1([CH3])[O]C(=O)C(=O)[O]1
inactive: [1] 12.2% | [2] 19.4% | [3] 2.4% | [4] -26.8% | [5] -9.6% | [6] 7.8%

CCCC(=O)OC1C(c2ccc(=O)oc2)C2(C)CCC3C(CCC4CC(OC(C)=O)CCC43C)C23OC13 (stereo unspecified)
inactive: [1] 1.55% | [2] -16.9% | [3] 1.5% | [4] 9.6% | [5] -5.95% | [6] 0.2%

ClCCN(CCCl)CC(Cl)COc1cccc2ccccc12 (stereo unspecified)
inactive: [1] 12.2% | [2] 11.6% | [3] 31.5% | [4] -1.6% | [5] 25.2% | [6] 30.4%

Cn1cc(C(=O)C[n+]2ccccc2)c2ccccc21
inactive: [1] -20.4% | [2] -0.45% | [3] -18.3% | [4] 3.7% | [5] -30.1% | [6] -5.45%

O=[N+]([O-])c1ccc(SSC(Cl)(Cl)Cl)cc1
inactive: [1] 33% | [4] 13.4%
active: [2] 94.2% | [3] 93.5% | [5] 78.5% | [6] 84.4%

CN(C1CCCC1)C1CCCC1
inactive: [1] -27.1% | [2] -25.9% | [3] -24.1% | [4] 5.3% | [5] 2.25% | [6] -7.7%

CC(C)[C@]12O[C@H]1[C@@H]1O[C@]13[C@]1(O[C@H]1C[C@H]1C4=C(C(=O)OC4)[C@@H](O)C[C@@]13C)[C@@H]2O
inactive: [1] -8.4% | [2] -18.4% | [3] 6% | [4] -5.85% | [5] -0.3% | [6] -12.8%

COc1ccc(N2C(=O)C3C4c5ccccc5C(C3C2=O)[n+]2ccccc24)cc1 (stereo unspecified)
inactive: [1] 27.2% | [2] -14.1% | [3] 9.7% | [4] -49.5% | [5] -0.45% | [6] 10.6%

O=C1CC=C2C3CC4N(CCC45c4ccccc4N1C25)C/C3=C\CO (stereo unspecified)
inactive: [1] 22.8% | [2] -11.7% | [3] -5.3% | [4] 0% | [5] 37% | [6] -38%

O=C(Cc1ccc2c(c1)OCO2)c1cn(C(=O)Cc2ccc3c(c2)OCO3)c2ccccc12
inactive: [1] 18.7% | [2] 5.9% | [3] 5.4% | [4] 14.8% | [5] 0.35% | [6] 26.4%

O=C(O)C(CSC(c1ccccc1)(c1ccccc1)c1ccccc1)N1C(=O)c2ccccc2C1=O (stereo unspecified)
active: [1] 98.8% | [2] 99.2% | [3] 99.3% | [4] 96.8% | [5] 98.8% | [6] 99%

CC1(C)CCC[N+]1(C)CCC(C(N)=O)(c1ccccc1)c1ccccc1 (stereo unspecified)
inactive: [1] 12.7% | [2] 5.3% | [3] 6.6% | [4] 4.45% | [5] 8.8% | [6] 3.35%

Nc1ccc(P(=O)(O)O)cc1
inactive: [1] -7.8% | [2] -9.55% | [3] -11.7% | [4] -36.1% | [5] -1.05% | [6] -3.95%

Cn1c(O)c(C=N)c(=O)[nH]c1=O
inactive: [1] -4% | [2] 3.35% | [3] -1.65% | [4] -15.7% | [5] -8% | [6] -8.3%

NNc1nncn1N
inactive: [1] -5.25% | [2] -10.9% | [3] -23.4% | [4] 51.3% | [5] -17.5% | [6] -6.25%

CC(C)OP(=O)(OC(C)C)C(C)(C)O
inactive: [1] 2.8% | [2] 3.8% | [3] 12.9% | [4] 21.3% | [5] -1.35% | [6] -32.1%

O=C1NC(=O)C(Cc2cccc(OCc3ccccc3)c2)C(=O)N1
inactive: [1] 20.1% | [2] 2.2% | [3] -1.65% | [4] 5.1% | [5] 0.1% | [6] -52%

CCOC(=O)C(N)C[S][Sn]([CH3])([CH3])[Cl] (stereo unspecified)
inactive: [1] 19.1% | [2] 21.8% | [3] 20.6% | [4] 18.2% | [5] 21.7% | [6] -26.6%

C1CCC(NC2CCCC2)CC1
inactive: [1] 18% | [2] 47.1% | [3] 32.6% | [4] 59% | [5] 12.4% | [6] 13.1%

O=C(O)c1ccccc1/C=N\NC(=S)NC1CN2CCC1CC2 (stereo unspecified)
inactive: [1] 9.45% | [2] 6.25% | [3] 6.85% | [4] -0.5% | [5] 34.6% | [6] -18.6%

O=[N+]([O-])c1ccc(/C=C/C=C/C=C/C=C/c2ccc(S(=O)(=O)F)cc2Cl)c(Cl)c1
inactive: [1] -1.05% | [2] -2.85% | [3] -14.8% | [4] 7.15% | [5] -10.3% | [6] -1.2%

CCCCCCCC/C=C\CCCCCCCC(=O)OCC(COC(=O)CCCCCCC/C=C\CCCCCCCC)OC(=O)N(CCCl)CCCl
inactive: [1] -29.2% | [2] -9.25% | [3] -18.4% | [4] 33.6% | [5] -24.2% | [6] 5.45%

O=S(OO)c1cc(Cl)c(O)c(Cl)c1 (stereo unspecified)
inactive: [1] 3.5% | [2] -24.1% | [3] -1.55% | [4] 7.55% | [5] -10.7% | [6] 3.4%

CCCCCCNC(=O)CBr
inactive: [1] 34.6% | [2] 4.55% | [3] 14.6% | [4] 3.4% | [5] 16.8% | [6] 30%

C1=CC2C=CC(C=C1)[PH+]2c1ccccc1.C1=CC2C=CC(C=C1)[PH+]2c1ccccc1.[C-]#[O+].[C-]#[O+].[C-]#[O+].[Fe] (stereo unspecified)
inactive: [1] -20.1% | [2] 4.4% | [3] -6.6% | [4] 26.1% | [5] 10.6% | [6] -4.85%
